Screen size: about 310,000 compounds; about 14,000 (4.5%) showed an effect of 50% or more. The effect is printed as a negative number. Only a selection was taken, and strong results are over-represented in it overall.
What follows are compounds tested against human ether-à-go-go-related gene (hERG) potassium channel (human, UniProt Q12809) (assay: primary screen, population patch clamp on CHO cells stably expressing hERG; higher = less effect of the substance).
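Also: peak tail current of the secondary pulse compared with the same well before compound.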

Chain of human ether-à-go-go-related gene (hERG) potassium channel (Q12809 whole entry, looked up): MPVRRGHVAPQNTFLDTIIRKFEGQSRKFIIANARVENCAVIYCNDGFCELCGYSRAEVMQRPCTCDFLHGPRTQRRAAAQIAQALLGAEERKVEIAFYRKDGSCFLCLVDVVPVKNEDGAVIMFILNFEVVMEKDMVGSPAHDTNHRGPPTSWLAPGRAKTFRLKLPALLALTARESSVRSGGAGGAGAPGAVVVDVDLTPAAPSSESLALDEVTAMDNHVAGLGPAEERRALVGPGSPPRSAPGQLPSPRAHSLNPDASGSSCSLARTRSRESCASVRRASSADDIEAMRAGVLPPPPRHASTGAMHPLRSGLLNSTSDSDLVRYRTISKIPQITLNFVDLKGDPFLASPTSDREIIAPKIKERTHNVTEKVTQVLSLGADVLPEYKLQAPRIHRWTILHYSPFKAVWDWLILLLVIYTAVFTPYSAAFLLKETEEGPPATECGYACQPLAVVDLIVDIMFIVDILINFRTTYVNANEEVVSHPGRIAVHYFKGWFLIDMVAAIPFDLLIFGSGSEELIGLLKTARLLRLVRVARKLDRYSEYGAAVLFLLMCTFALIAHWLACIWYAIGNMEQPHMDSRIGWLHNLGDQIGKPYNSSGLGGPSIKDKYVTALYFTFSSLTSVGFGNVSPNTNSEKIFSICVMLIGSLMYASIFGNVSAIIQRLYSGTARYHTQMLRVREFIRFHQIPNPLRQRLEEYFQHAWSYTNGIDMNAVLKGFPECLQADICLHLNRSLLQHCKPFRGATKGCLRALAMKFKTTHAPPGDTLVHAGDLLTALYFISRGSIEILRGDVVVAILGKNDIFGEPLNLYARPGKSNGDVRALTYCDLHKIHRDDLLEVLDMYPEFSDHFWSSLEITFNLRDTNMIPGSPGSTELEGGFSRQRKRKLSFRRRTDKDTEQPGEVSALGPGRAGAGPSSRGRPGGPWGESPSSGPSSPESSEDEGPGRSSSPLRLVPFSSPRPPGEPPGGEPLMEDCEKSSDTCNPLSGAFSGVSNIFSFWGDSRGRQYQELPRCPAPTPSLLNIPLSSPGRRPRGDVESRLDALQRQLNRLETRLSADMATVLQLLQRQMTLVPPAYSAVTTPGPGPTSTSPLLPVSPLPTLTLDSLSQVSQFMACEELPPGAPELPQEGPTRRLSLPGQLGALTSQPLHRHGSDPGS

Row | SMILES | hERG current change (%, negative = inhibition) at 10uM
1 | C[C@@]12CCC3[C@@](CCC4[C@@]3(C)CCC[C@@]4(C)C(=O)N3CCCCC3)(CC1=O)C2 (stereo partly shown) | 7.27%
2 | COc1ccccc1N1CCN(C(=O)CSc2nnc3c4ccccc4nc(Cc4ccccc4)n23)CC1 | -4.18%
3 | O=C(O)CC/C(=N/NC(=O)c1cccs1)c1ccccc1 | 6.16%
4 | O=C(CNC(=O)c1ccccc1)NCC(O)c1ccc([N+](=O)[O-])cc1 (stereo not shown) | 10.7%
5 | CC(=O)Nc1cccc(C(=O)Nc2ccc(S(=O)(=O)N3CCCCC3)cc2)c1 | -10.3%
6 | CCN1CCN(C(=O)/C(=C/c2ccco2)NC(=O)c2ccccc2)CC1 | -70.4%
7 | COc1ccc(CN2CCC(=O)N([C@H](CO)c3ccccc3)CC2)cc1 | 13.3%
8 | COc1cc(C(=O)NC(C)c2cnn(-c3ccccc3C)c2C)cc(OC)c1OC (stereo not shown) | -51%
9 | COc1cccc2sc(=NC(=O)CS(=O)(=O)c3ccc(Cl)cc3)n(C)c12 | -60.8%
10 | COCCNC(=O)c1cccc(OC2CCN(Cc3ccccc3C)CC2)c1 | 6.34%
11 | CC(C)OC(=O)c1c(N)n(CC2CCCO2)c2nc3ccccc3nc12 (stereo not shown) | -29.3%
12 | O=C(NCCCN1CCOCC1)c1cccc(S(=O)(=O)Nc2ccc(F)cc2)c1 | -23.3%
13 | Cc1cc(C)c(Cn2c(=O)n(CCCC(=O)NCc3ccco3)c(=O)c3sccc32)c(C)c1 | 6.15%
14 | CC(C(=O)NC1CCCc2ccccc21)N1CCN(c2ccc(F)cc2)CC1 (stereo not shown) | -35.6%
15 | O=C(COc1ccc2c3c(c(=O)oc2c1)CCC3)NCC(O)c1ccccc1 (stereo not shown) | 11.5%
16 | COc1ccc(OCC(O)CNC(=O)/C=C/c2cccc([N+](=O)[O-])c2)cc1 (stereo not shown) | 17.6%
17 | CCN1CCN(c2nc(Nc3ccc(OC)cc3)nc(N)c2[N+](=O)[O-])CC1 | -32.2%
18 | Cl.Fc1ccccc1CNCCC(Cc1ccccc1)c1ccc2c(c1)OCO2 (stereo not shown) | -50.6%
19 | CCOC(=O)C1(Cc2ccccc2)CCN(Cc2nccn2CC)CC1 | -20%
20 | O=C(CN1N=C(c2ccccc2)CCC1=O)NCCCN1CCc2ccccc2C1 | -49.6%
21 | Nc1cc(N)nc(SCC(=O)Nc2ccc3c(c2)OCCCO3)n1 | 8.03%
22 | CCOC(=O)/C(C#N)=C/c1cn(CCC(=O)O)nc1-c1ccc(F)cc1 | 4.24%

Row | SMILES | hERG current change (%, negative = inhibition) at 10uM
23 | c1csc(-c2nc3ccccn3c2NC2CCCCC2)c1 | 8.81%
24 | S=C(NCc1cccnc1)Nc1ccc(Oc2ccc(Cl)cc2)cc1 | -0.652%
25 | COc1ccc(N=CC2=C(O)c3ccccc3C2=O)cc1 | 11.1%
26 | Cc1ccc2cc3cc(C(=O)NCCCN4CCc5ccccc5C4)oc3nc2c1 | -54.9%
27 | O=C(Nc1nc2ccccc2[nH]1)c1ccc(S(=O)(=O)N2CCOCC2)cc1 | 2.85%
28 | O=C(Nc1ccccc1)N1CCCN(c2ccc(C(F)(F)F)cc2[N+](=O)[O-])CC1 | -39.9%
29 | CNC(=O)C(=O)NCC1CCCN1S(=O)(=O)c1cccs1 (stereo not shown) | 12.4%
30 | CCOC(=O)c1cnn(CCOC(=O)C(C)(C)C)c1NC(=O)C(C)(C)C | 12.8%
31 | COc1cccc(/C=C2/Sc3ccc(C(=O)NCCN4CCCC4)cc3NC2=O)c1 | -39.1%
32 | CN1CCN(C(=O)COc2ccc(N(C)S(=O)(=O)c3ccc(F)cc3)cc2)CC1 | -4.56%
33 | COCCN(C)Cc1nc(C(c2ccccc2)c2ccccc2)no1 | 3.28%
34 | Cn1c(=O)c2c(nc(N3CCOCC3)n2CCSc2ncccn2)n(C)c1=O | 0.639%
35 | CC(C)OCCCNc1ncnc2c1nc1n2CCCC1 | -72.6%
36 | Cc1nc(SCC(=O)N2CCCCC2)c2c(C)c(C)sc2n1 | -11.7%
37 | c1ccc2c(CSc3nnc(-c4ccncc4)o3)cccc2c1 | -12.8%
38 | O=C(CN1CCC(c2nc3ccccc3s2)CC1)N1CCCCC1 | -33.5%
39 | O=C(NCCc1ccccc1)C1CCN(S(=O)(=O)c2cccnc2)CC1 | 12.9%
40 | Cc1ccc(S(=O)(=O)N2CCCC2C(=O)Nc2nc3ccccc3s2)cc1 (stereo not shown) | -14.8%
41 | CCOc1ccccc1CN1CCCC(CNC(=O)Cc2ccc(OC)cc2)C1 (stereo not shown) | -22.1%
42 | Cc1nc2ccc3nc(NC(=O)c4ccc5c(c4)OCCO5)sc3c2s1 | 2.9%
43 | O=C1C2C3C=CC(C4CC34)C2C(=O)N1/N=C/c1ccc(-c2cccc([N+](=O)[O-])c2)o1 (stereo not shown) | -14.1%
44 | COc1ccc(C)cc1NC(=O)COC(=O)c1ccc2ccccc2n1 | 3.24%

Row | SMILES | hERG current change (%, negative = inhibition) at 10uM
45 | COc1ccc(CNC(=O)C(=O)NCC2OCCN2S(=O)(=O)c2ccc(F)cc2)cc1 (stereo not shown) | -3.41%
46 | Cc1cc(=O)n2c3ccccc3n(CC(O)CN3CCOCC3)c2c1C#N (stereo not shown) | 17.9%
47 | CN(C)c1ccc(P(=O)(Nc2ccc([N+](=O)[O-])cc2)N2CCOCC2)c(NC(=O)c2cccs2)c1 (stereo not shown) | 16.9%
48 | CCOc1ccc(C(=O)NC2CC(=O)N(c3ccc4c(c3)OCCO4)C2)cc1 (stereo not shown) | -10.1%
49 | O=C(c1ccc2c(c1)OCO2)C1CCCN(CC2CCCCC2)C1 (stereo not shown) | -71.8%
50 | O=C(NCCN1CCOCC1)c1ccc(Cl)c(S(=O)(=O)N2CCOCC2)c1 | 13.1%
51 | COc1ccc(OCC(=O)N2CCN(C(=O)c3cccc(F)c3)CC2)cc1 | -7.41%
52 | CC(=O)O.CC(=O)Oc1ccc2c(c1)OC(c1ccccc1)CC21CC(C)(C)NC(=O)N1 (stereo not shown) | 3.82%
53 | O=C(CCN1C(=O)/C(=C/c2ccccc2F)SC1=S)NCCCn1ccnc1 | -38.1%
54 | OC1(c2ccc(Cl)cc2)CCN(Cc2cn[nH]c2-c2ccc(F)cc2)CC1 | -68.7%
55 | CCCCN(C)Cc1c(C)[nH]c2c(ccc3ccccc32)c1=O | -73.6%
56 | Cc1ccc(NC(=O)C(=O)NCCN2CCN(S(C)(=O)=O)CC2)cc1 | 19.6%
57 | COC(=O)c1ccc(C(=O)N(CCN(C)C)c2nc3c(Cl)cccc3s2)cc1.Cl | -54.9%
58 | Cc1ccc(C)c(OCC(O)CNC2CCCC2)c1.Cl (stereo not shown) | 8.8%
59 | CCO[C@@H]1OC(C(=O)NCc2nc3ccccc3[nH]2)=C[C@H](c2csc3ccccc23)[C@H]1CCCO | -34.1%
60 | COc1ccc(-c2cc(C(=O)NCCCN3CCCC3=O)c3ccccc3n2)cc1OC | -64.7%
61 | O=C(CNS(=O)(=O)c1ccccc1)NCC(=O)OCc1ccc(C(=O)c2ccccc2)cc1 | -61.6%
62 | O=C(c1ccco1)N1CCN(C(=O)c2ccc(COc3ccc(Cl)cc3Cl)o2)CC1 | -70.4%
63 | CC12CCC(=O)N1C(C(=O)N1CCN(S(=O)(=O)c3ccccc3F)CC1)CS2 (stereo not shown) | -30.1%
64 | COc1ccnc(Oc2ccccc2)c1C(N)=O | 20.2%
65 | O=C(O)CSc1cc(C(=O)c2ccccc2O)cn2c(=O)c3c(-c4ccccc4)csc3nc12 | -1.71%
66 | Cc1noc(C)c1CSCC(=O)Nc1ccc(S(C)(=O)=O)cc1 | 15.2%

Row | SMILES | hERG current change (%, negative = inhibition) at 10uM
67 | COc1ccc(S(=O)(=O)Nc2ccc(S(=O)(=O)Nc3nccs3)cc2)cc1 | 19.9%
68 | Cc1cc(C)n(-c2cc(N3CCN(C(=O)c4cccc(F)c4)CC3)ccc2[N+](=O)[O-])n1 | -67.9%
69 | O=C(O)C1CCCN(S(=O)(=O)c2cccs2)C1 (stereo not shown) | 4.67%
70 | COc1ccc(CN2CCN(CCC(C)C)C(CCO)C2)cc1Cn1cccn1 (stereo not shown) | -48.1%
71 | CCN1/C(=C/C(=O)c2ccco2)Sc2ccccc21 | 8.09%
72 | CC(C)(C)Nc1c2ccccc2nc2ccccc12 | -68.2%
73 | OCCC1CN(Cc2cccc3nccnc23)CCN1Cc1ccc(F)cc1 (stereo not shown) | -30.8%
74 | O=C(CNS(=O)(=O)c1ccccc1)N1CCN(Cc2ccccc2)CC1 | 5.89%
75 | CC1CCN(C2CC(=O)N(c3ccccc3)C2=O)CC1 (stereo not shown) | 8.4%
76 | CCOc1cc(/C=C(\C#N)C(=O)NCC2CCCO2)ccc1O (stereo not shown) | -3.03%
77 | O=C(/C=C/c1cccs1)N1CCN(c2ccccc2)CC1 | 1.88%
78 | Cc1cc(Cl)ccc1OCC(=O)N/N=C1\CCCc2ccccc21 | -0.309%
79 | CC12CCC(=O)N1C(C(=O)Nc1nc(-c3ccccc3Cl)cs1)CS2 (stereo not shown) | -6.16%
80 | COc1cccc(-c2ccc3nnc(SCC(=O)N4CCCC4)n3n2)c1 | -17.1%
81 | COc1ccc(C(C(=O)NC2CCCCC2)N(Cc2cccnc2)C(=O)c2snc(C(N)=O)c2N)cc1 (stereo not shown) | -11.8%
82 | O=[N+]([O-])C(C1CCS(=O)(=O)C1)C1CCS(=O)(=O)C1 (stereo not shown) | 11.9%
83 | COc1ccc(Cl)cc1C(=O)C1CCCN(Cc2cnc(C)s2)C1 (stereo not shown) | -38.1%
84 | Cc1ccc(C(=O)Nc2cccc(C(F)(F)F)c2)cc1NC(=O)c1ccno1 | -67%
85 | CC(c1ccco1)N(C(=O)c1ccc(S(=O)(=O)N2CCCCC2)cc1)c1ccccn1 (stereo not shown) | -4.75%
86 | CCOC(=O)N1CCN(S(=O)(=O)Cc2ccccc2)CC1 | 15.5%
87 | COCCNC(=O)CSc1nc2ccc(N3CCOCC3)cc2c(=O)n1Cc1ccc(OC)cc1 | -22.4%
88 | Cc1cc(OCC(=O)NCCc2c[nH]c3ccccc23)c2c(C)c(C)c(=O)oc2c1 | 3.37%

Reference: paper PMC4336329 (PLoS ONE, 2015)
